Among the data in PubChem BioAssay (NCI) are growth values, retold here.

The panel holds about 83,000 compounds, 20% with a hit somewhere; the sample as a whole holds those more often.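 The endpoint reported here, percent growth, reads 100 for growth as untreated, 0 for no net growth and -100 for all cells dead.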 Active and inactive are the calls of the source. Rule for the calls: active = growth percent below 10; inactive = the rest.

The assay has as its system HL-60(TB) leukemia. Description: NCI-60 one-dose screen, 48 h (100 = growth as untreated, 0 = no growth, -100 = all killed). Conditions: 10 µM unless noted.
For the compound `COc1ccc(C(=O)N2NC(=O)/C(=C/c3ccc(Br)cc3)N=C2c2ccccc2)cc1`, the growth is 4.51% (active).

In the case of `O=C(c1ccccc1)C1CCC1`, the growth was 88.2% (inactive).

As to `OB(O)c1cccc(-c2nc3ccc4[nH]ncc4c3c3c2CCCC3)c1`, the growth is 32.6% (inactive).

With `COc1ccc(-c2cn(-c3cc(OC)c(OC)c(OC)c3)c(=O)n2C(C)=O)cc1`, the growth is 32.2% (inactive).

On to `COC(=O)CC[C@H](C)[C@H]1CC[C@H]2[C@@H]3CC[C@@H]4CC5(CC[C@]4(C)[C@H]3CC(=O)[C@]12C)Nc1ccccc1NC5=NC(C)(C)C` (some centres undefined), for which the growth was 43.6% (inactive). Take `O=C(CC(SCc1ccccc1)c1ccccc1)c1ccccc1` (centres undefined): the growth was 66.7% (inactive).

Regarding `CS(=O)(=O)C1=CN(CCO)C(=O)N2CCCN=C12`, the growth was 109% (inactive). `O=c1c2cc(F)ccc2sc2c(Nc3cccnc3)nc3ccccc3c12`: the growth is 88.5% (inactive). `COc1ccc(-c2nc3ccc4[nH]ncc4c3c3c2CCCC3)cc1B(O)O`: the growth is 64.6% (inactive).
